Source: PubChem BioAssay

Assays:
[1] = test system: Human papillomavirus type 1a protein E7 (residues 44-93); test: HPV1a E7 fragment binders on microarrays, primary screen, biochemical, small-molecule microarray, residues 44-93, 635 nm fluorescence (AID 1108); details: small-molecule microarray binding, fluorescence 635 nm; higher = more signal;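 further: E7 fragment applied at 1 µg/mL in TBST for 1 h at 4 C; score combines spot fluorescence with its signal to noise ratio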
[2] = modulators of HCV replicon luciferase signal, primary screen, HCV replication inhibitor project, Huh7 cells, luciferase reporter (AID 1109); details: 48 h, higher = more signal;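 further: huh7 hepatoma cells harbouring a luciferase neomycin HCV replicon reporter; luciferase luminescence as measure of HCV replicon replication; test concentration not given here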
[3] = target: Left-right determination factor 2 (Homo sapiens) (UniProt O00292); test: LEFTY2 binders on small-molecule microarrays, primary screen, biochemical, small-molecule microarray, 635 nm fluorescence scan (AID 1110); details: LEFTY2 binding, higher = more signal
Sequence of Left-right determination factor 2 (Homo sapiens) (O00292 whole entry, looked up): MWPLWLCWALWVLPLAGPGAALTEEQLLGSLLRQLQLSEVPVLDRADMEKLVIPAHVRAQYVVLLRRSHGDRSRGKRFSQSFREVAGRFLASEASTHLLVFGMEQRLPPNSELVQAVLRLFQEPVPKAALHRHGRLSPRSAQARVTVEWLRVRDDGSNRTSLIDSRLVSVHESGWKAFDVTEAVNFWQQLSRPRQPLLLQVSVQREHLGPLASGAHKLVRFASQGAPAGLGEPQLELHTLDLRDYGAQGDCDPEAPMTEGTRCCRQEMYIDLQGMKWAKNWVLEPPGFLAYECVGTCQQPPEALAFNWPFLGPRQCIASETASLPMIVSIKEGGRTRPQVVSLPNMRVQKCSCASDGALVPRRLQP

[4] = target: Calmodulin-1 (Homo sapiens) (UniProt P0DP23); test: CALM1 binders on microarrays, EGTA buffer, profiling panel, biochemical, small-molecule microarray, Cy5-labelled CALM1 (AID 1111); details: Cy5-CALM1 binding fluorescence, higher = more signal;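 further: labelled calmodulin applied in Tris saline Tween buffer holding calcium plus EGTA and DTT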
[5] = target: Calmodulin-1 (Homo sapiens) (UniProt P0DP23); test: calcium-bound CALM1 binders on microarrays, profiling panel, artefact control for SMM control-protein annotation, biochemical, small-molecule microarray, Cy5-labelled CALM1, plus calcium (AID 1112); details: Cy5-CALM1 binding fluorescence, higher = more signal;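 further: score merges spot fluorescence with signal to noise from triplicate slides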
[6] = small-molecule microarray binders of probe aWnt5a, primary screen, biochemical, biotinylated probe, 635/667 nm fluorescence (AID 1113); details: higher = more signal;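 further: score merges 667 nm fluorescence intensity with signal-to-noise per printed feature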
[7] = small-molecule microarray binders of probe aShh, primary screen, biochemical, biotinylated probe, 635/667 nm fluorescence (AID 1114); details: higher = more signal;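 further: probe is biotin-labelled aShh protein from a stem cell growth factor screen; measures binding of labelled protein to compounds printed on the slide; score merges feature fluorescence at 667 nm with signal-to-noise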
[8] = small-molecule microarray binders of probe aNog, primary screen, biochemical, biotinylated probe, 635/667 nm fluorescence (AID 1115); details: higher = more signal;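 further: probe is biotinylated aNog protein used at 0.15 µg/mL for 1 h at 4 C; z-score combines 667 nm fluorescence of each spot with its signal to noise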
[9] = target: Torsin-1A-interacting protein 1 (Homo sapiens) (UniProt Q5JTV8); test: LAP1 binders from COS7 cell lysate, primary screen, small-molecule microarray, 635/667 nm fluorescence (AID 1116); details: COS7-hLAP1 lysate binding, 635 nm fluorescence, higher = more signal
Sequence of Torsin-1A-interacting protein 1 (Homo sapiens) (Q5JTV8 whole entry, looked up): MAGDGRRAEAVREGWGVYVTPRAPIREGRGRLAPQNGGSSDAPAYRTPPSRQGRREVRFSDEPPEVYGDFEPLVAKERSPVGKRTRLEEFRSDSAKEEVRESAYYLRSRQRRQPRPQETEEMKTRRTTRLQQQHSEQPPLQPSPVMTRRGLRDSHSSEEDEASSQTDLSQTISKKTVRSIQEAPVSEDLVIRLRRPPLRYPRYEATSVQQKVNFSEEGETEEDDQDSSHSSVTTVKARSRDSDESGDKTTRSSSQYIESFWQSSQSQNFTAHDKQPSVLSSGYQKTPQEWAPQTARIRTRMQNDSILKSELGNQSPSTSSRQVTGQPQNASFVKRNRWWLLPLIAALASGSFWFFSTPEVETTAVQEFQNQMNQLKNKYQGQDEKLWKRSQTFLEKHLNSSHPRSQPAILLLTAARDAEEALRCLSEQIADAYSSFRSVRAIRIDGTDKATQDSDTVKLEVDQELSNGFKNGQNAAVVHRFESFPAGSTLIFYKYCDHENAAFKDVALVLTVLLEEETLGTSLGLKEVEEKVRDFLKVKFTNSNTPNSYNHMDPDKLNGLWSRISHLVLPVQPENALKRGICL

[10] = target: Alpha-bungarotoxin (Bungarus multicinctus) (UniProt P60615); test: alpha-bungarotoxin binders on microarray, profiling panel, artefact control for SMM control protein annotation, biochemical, small-molecule microarray, Alexa647 label, 635/667 nm fluorescence (AID 1117); details: alpha-BTX-A647 binding fluorescence, higher = more signal
Sequence of Alpha-bungarotoxin (Bungarus multicinctus) (P60615 whole entry, looked up): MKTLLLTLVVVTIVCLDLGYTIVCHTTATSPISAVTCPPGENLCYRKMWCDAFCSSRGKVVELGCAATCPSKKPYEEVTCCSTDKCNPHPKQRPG

Structure (SMILES)	composite z-score [1]	z-score [2]	composite z-score [3]	composite z-score [4]	composite z-score [5]	composite z-score [6]	composite z-score [7]	composite z-score [8]	composite z-score [9]	composite z-score [10]
O=C1C2C=CC(C(O)C(c3ccccc3)c3ccccc3)N(Nc3ccccc3F)C2C(=O)N1c1ccccc1 (stereo not given)	1.45	-0.942	0.407	1.04	0.713	0.0182	0.108	0.686	0.855	0.451
O=C(CS)NCCCCCCNC(=O)[C@H]1C[C@H]2C(=O)NCC(=O)N2[C@H]1c1cccc(OCCO)c1	0.864	0.36	0.281	0.214	0.214	0.0079	0.123	0.113	0.469	1.36
C=C(CCCC)/C(=C/C[C@@H](OC(C)=O)c1cccc(OCCO)c1)c1cc(C(=O)OC)ccc1OC	0.364	-2.02	-0.227	-0.405	-0.788	-0.119	0.111	-0.18	0.714	0.621
CCOC(=O)C[C@H]1[C@H](OC(=O)Cc2ccc3c(c2)OCO3)[C@@H](NC(=O)CC(C)C)c2cc(OCCCO)ccc2N1C(=O)c1ccc2ccccc2n1	1	-0.699	0.305	0.42	-0.717	-0.0405	-0.221	-0.0208	0.633	0.185
O=C(NCC(F)(F)F)[C@@H]1c2ccccc2C(=O)N(Cc2cc(C(F)(F)F)cc(C(F)(F)F)c2)[C@H]1c1ccc(CO)cc1	0.236	-1.04	-0.244	-0.0722	0.122	0.0377	-0.0035	-0.103	0.653	0.0956
CCCCC(=C=CC[C@H](O)c1cccc(OCCO)c1)C[C@H](O)c1cc(Cl)cc(Cl)c1O	1.39	-1.59	-0.0526	0.154	-0.484	-0.096	-0.0626	0.422	0.839	0.645
COc1ccc([Si](C)(C)[C@@H]2[C@@H](CC(=O)N3CCC[C@H]3CO)O[C@]3(C(=O)N(Cc4cccc(N5C(=O)c6cccc7cccc5c67)c4)c4ccccc43)[C@H]2C)cc1	1.29	-2.11	0.456	1.15	-0.226	-0.108	-0.0793	-0.458	2.23	0.669
COCCCNC(=O)[C@]1(Cc2ccccc2N=[N+]=[N-])N=C(c2ccc(OCCCO)cc2)O[C@@H]1c1ccccc1	0.565	-1.69	-0.263	2.24	0.908	-0.118	0.0638	-0.661	1.69	2.32
C=CCOC(=O)[C@H]1[C@@H]2C(=O)O[C@@H](c3ccccc3)[C@@H](c3ccccc3)N2[C@@H](c2ccc(OCCOC(=O)[C@H]3C[C@H]4C(=O)NCC(=O)N4[C@H]3c3cccc(OCCO)c3)cc2)[C@]12C(=O)Nc1ccc(I)cc12	1.23	-0.903	0.541	1.05	0.0934	0.0629	0.131	0.131	1.44	1.08
C[C@]1(C(=O)NCC(F)(F)F)c2ccccc2C(=O)N(Cc2cc(C(F)(F)F)cc(C(F)(F)F)c2)[C@H]1c1ccc(CO)cc1	0.454	-0.1	-0.544	-0.136	0.331	-0.0346	-0.0146	0.231	0.173	0.342
Cc1ccc(S[C@]2(C(=O)NCc3ccccc3)CC(=O)N(Cc3ccccc3Cl)[C@@H]2c2ccc(CO)cc2)cc1	-0.0153	-2.79	-1.76	-0.272	0.273	-0.19	0.0858	0.308	-0.0706	-0.619
COC(=O)[C@@]1(Cc2ccc(F)cc2)[C@H]2c3cc(C(=O)N4CCCC4)n(Cc4ccc(OC(F)(F)F)cc4)c3C[C@H]2CN1C(=O)c1ccccc1	0.118	0.234	-0.763	0.028	0.336	0.164	0.265	1.17	0.383	-0.272
Cc1ccc(S[C@]2(C(=O)NCc3ccccc3)CC(=O)N(Cc3ccccc3C(F)(F)F)[C@@H]2c2ccc(CO)cc2I)cc1	-0.565	-1.64	-0.916	-0.348	0.549	-0.124	-0.334	0.389	0.662	-0.593
COC(=O)[C@@]1(Cc2ccc(F)cc2)[C@H]2c3cc(C(=O)N4CCCC4)n(Cc4ccc(C(F)(F)F)nc4)c3C[C@H]2CN1C(=O)c1ccccc1	1.18	-2.15	0.0089	2.16	0.557	0.106	-0.382	-1.06	0.873	0.615
C=C(CC1([C@@H](NP(=O)(c2ccccc2)c2ccccc2)[C@H]2C[C@@H]2CCCC)CC1)c1cccc(OC)c1	0.812	-1.79	-0.872	1.48	0.691	0.103	0.313	1.46	0.182	-0.306
COC(=O)[C@@]1(Cc2ccccc2)[C@H]2c3cc(C(=O)N(C)C)n(CCF)c3C[C@H]2CN1C(=O)c1ccccc1	0.233	-1.66	-0.555	2.8	1.31	-0.0118	-0.305	-0.52	3.08	1.43
C=C(C(=O)CC[C@@H](OC(=O)c1ccccc1-c1ccccc1C(=O)O)c1cccc(OCCO)c1)C(C)C	-0.635	-3.06	0.706	-0.367	-0.692	-0.129	-0.0396	-0.248	3.26	-0.11

Structure (SMILES)	composite z-score [1]	z-score [2]	composite z-score [3]	composite z-score [4]	composite z-score [5]	composite z-score [6]	composite z-score [7]	composite z-score [8]	composite z-score [9]	composite z-score [10]
C=CCOC(=O)[C@@H]1[C@H]2C(=O)O[C@H](c3ccccc3)[C@H](c3ccccc3)N2[C@H](c2ccc(OCCOC(=O)[C@H]3C[C@H]4C(=O)N[C@@H](CCCCN(C)C)C(=O)N4[C@H]3c3cccc(OCCO)c3)cc2)[C@@]12C(=O)Nc1ccccc12	0.313	-0.772	-1.19	0.12	0.177	-0.033	0.584	0.511	0.518	0.175
COC(=O)[C@@]1(Cc2ccc(F)cc2)[C@H]2c3cc(C(=O)N4CCCC4)n(CCSCCO)c3C[C@H]2CN1C(=O)c1ccccc1	1.2	-1.24	-0.721	1.34	0.318	0.0914	1.08	1.56	0.403	0.566
Cc1ccc(S[C@]2(C(=O)NC(C)C)CC(=O)N(Cc3ccccc3)[C@@H]2c2ccc(CO)cc2I)cc1	-0.0832	-1.78	-1.13	0.129	0.454	-0.172	0.0711	0.813	-0.426	-0.684
C=CCNC(=O)[C@H]1[C@@H]2C(=O)O[C@@H](c3ccccc3)[C@@H](c3ccccc3)N2[C@@H](c2ccc(O)cc2)[C@]12C(=O)N(C(=O)OCCOC)c1ccc(C#Cc3ccc(OC)cc3)cc12	1.33	-1.09	0.254	1.38	-0.0807	-0.001	0.229	-0.477	0.42	0.286
COc1ccc(CCNC(=O)[C@@H]2c3ccccc3C(=O)N(C(C)C)[C@H]2c2ccc(CO)cc2)cc1	-0.943	-1.41	-1.81	-0.446	0.465	-0.172	-0.209	-0.0621	0.434	2.66
CC(C)[Si]1(C(C)C)OCc2cc(-c3ccc(-c4ccc(Cl)c(Cl)c4)o3)nc(-c3ccc(Oc4ccccc4)cc3)c21	-1.76	-0.105	-1.44	-0.168	0.698	-0.265	-0.243	-0.132	-1.22	-1.55
CCCC=C(CCC)[C@@H](NC(=O)c1ccc(C(=O)OC)cc1)c1ccc(C(=O)OC)cc1	0.981	-0.682	-0.634	1.48	1.06	0.313	1.45	-0.316	0.253	-0.037
C=C(/C=C\CNS(=O)(=O)c1ccc(C)cc1)[C@H](O)[C@H]1CCCN1S(=O)(=O)c1ccccc1[N+](=O)[O-]	-0.251	-3.55	0.318	-0.337	-0.477	-0.0405	-0.138	-0.219	0.612	0.293
O=C1OCCC/C=C\[C@H]2OC34C=CCN(Cc5ccccc5)C(=O)[C@H]3N(CCO)C(=O)[C@@H]4C12 (stereo not given in full)	-0.574	0.0684	0.518	-0.251	0.774	-0.169	-0.0709	-0.33	-0.447	-1.06
COc1ccc(C(O)C2C=CC3C(=O)N(C)C(=O)C3N2Nc2ccccc2)cc1 (stereo not given)	1.22	-1.14	-0.132	0.675	0.283	0.0792	0.462	1.76	0.916	1.38
COC(=O)C(CC#Cc1ccc2c(c1)[C@]1(C(=O)N2)[C@H](C(N)=O)[C@H]2C(=O)O[C@H](c3ccccc3)[C@H](c3ccccc3)N2[C@@H]1c1ccccc1OCCO)C(=O)OC	1.47	-3.34	0.205	0.534	0.237	-0.0721	-0.291	-0.0604	1.87	1.19
O=C1O[C@H](c2ccccc2)[C@H](c2ccccc2)N2[C@H]1[C@@H](C(=O)N1CCCCCCC1)[C@]1(C(=O)Nc3ccc(C#CCCO)cc31)[C@H]2c1ccc(O)cc1	1.52	-0.637	1.69	3.02	1.75	1.62	2.01	0.939	5.54	4.23
C=CCNC(=O)[C@H]1[C@@H]2C(=O)O[C@@H](c3ccccc3)[C@@H](c3ccccc3)N2[C@@H](c2ccc(O)cc2)[C@]12C(=O)Nc1ccccc12	0.864	-0.462	-0.588	0.51	0.0876	-0.148	-0.0769	-0.0089	1.33	0.269
CCOC(=O)C=C1C[C@@H](c2cccc([N+](=O)[O-])c2)O[C@@H](c2cccc([N+](=O)[O-])c2)O1	0.478	-1.96	0.584	1.68	0.966	0.0289	0.317	1.64	0.785	1.05
C=CCNC(=O)[C@H]1[C@@H]2C(=O)O[C@@H](c3ccccc3)[C@@H](c3ccccc3)N2[C@@H](c2ccc(OCCO)cc2)[C@]12C(=O)N(C(=O)OCCOC)c1ccc(C#CCC(C(=O)OC)C(=O)OC)cc12	1.41	-1.54	0.158	1.58	0.81	0.291	2.08	1.42	2.68	1.63
C=C(COC)/C(=C/C[C@@H](OC(C)=O)c1cccc(OCCO)c1)c1cnc2ccccc2c1	0.848	-1.73	0.754	-0.534	-0.593	0.0391	0.199	-0.0065	0.302	1.87
